Data as given in ChEMBL document CHEMBL3988442, “University of Dundee, Small-Polar-MMV Screening Library” (2021).
About 1,000 (1.4%) of roughly 69,000 compounds showed an effect of 50% or more. The sample holds strong results, similar compounds and a random draw of the others, so the mix is not that of the screen.

Test system: Leishmania donovani
Assay: Leishmania intramacrophage assay
Type: functional, organism-based
Parameters: scale not given: in the data most compounds retested in dose-response had high values

Row | SMILES | Percent Effect (30.3 µM, […]) [%] | Percent Effect (30 µM, 30.03 µM) [%]
1 | CCc1c(C)sc2c1c(N)nc(=O)n2CCN(C)C | -18.16 | –
2 | Cc1nn(-c2ccccn2)c(C)c1[C@@H]1C=C[C@@H](NC(=O)NC(C)C)C1 | 10.96 | –
3 | Cc1c(-c2cc(C(F)(F)F)nc(N3CCC(N)CC3)n2)cnn1C | 81.41 | –
4 | O=C1CC[C@H](C(=O)N(CCc2ccccc2)C2CCOC2)N1 (stereo not given in full) | 6.545 | –
5 | Cc1csc(CCNC(=O)N2CCC(NC(=O)OC(C)(C)C)CC2)n1 | -5.066 | –
6 | Cc1nnc(CCNC2CCN(c3ncnc4c(C)csc34)CC2)s1 | – | 49.19
7 | CSc1nc2cc(C)n(CC(=O)N3CCCC3)c2c(=O)n1CC(C)C | 6.672 | –
8 | O=C(c1ccc(F)c(F)c1)N1CCCCC1c1nc[nH]n1 (stereo not given) | -8.926 | –
9 | Cc1ccccc1C(Nc1ncnc2c1CCNC2)c1ccccc1 (stereo not given) | 61.26 | –
10 | Cn1cc(C2CC(=O)NC23CCN(C(=O)Cc2ccccn2)CC3)cn1.O=C(O)C(F)(F)F (stereo not given) | 2.376 | –
11 | CCCOCCn1ncc(N2CCc3ccccc3C2)cc1=O | -24.62 | –
12 | O=S(=O)(c1ccccc1)N1CCC2(CCCN2Cc2cccc(F)c2)C1 (stereo not given) | 61.17 | –
13 | CC(C)Oc1ncccc1CNC(=O)NC(C)c1cccs1 (stereo not given) | 19.58 | –
14 | CCCOc1ccccc1CCCNc1ncnc2oc(C)nc12 | 83.62 | –
15 | C[C@@H]1CN(Cc2nc(Cc3ccccc3F)no2)C[C@H](C)O1 | 14.95 | –
16 | CCNC(=O)[C@@H]1C[C@H](N)CN1Cc1ccc(Sc2ccc(C)cc2)o1 | -2.33 | –
17 | O=C(Nc1cccc(N2CCN(CC3CC3)CC2)c1)C1CCCO1 (stereo not given) | 25.21 | –
18 | Cc1ncc(CN(C)C2CCCN(CCc3ccccc3)C2)n1C (stereo not given) | 22.06 | –
19 | CN(C)c1ccnc(N2CCC(NCCOc3ccccc3)CC2)n1 | 79.37 | –
20 | Cc1ccc2c(n1)N(CCN(C)C)CCN(C(=O)c1ccc[nH]1)C2.O=C(O)C(F)(F)F.O=C(O)C(F)(F)F | – | 20.64

Row | SMILES | Percent Effect (30.3 µM, […]) [%] | Percent Effect (30 µM, 30.03 µM) [%]
21 | Nc1nccnc1C(=O)N(Cc1ccccc1O)CC1CCCO1 (stereo not given) | -0.1848 | –
22 | CCc1c(-c2ccccc2)nc2c(c(C)c(C)n2CCN(C)C)c1N | 100.7 | –
23 | Cc1ccccc1OCC1CCCN(c2cc(N)nc(N)n2)C1 (stereo not given) | 98.85 | –
24 | Cc1nc(C(=O)N(C)CC2CCCO2)nn1-c1ccccc1C(C)C (stereo not given) | 0.9975 | –
25 | CC(C)C(=O)N1CC[C@H]2N(C)CC[C@@]2(C(=O)Nc2ccccc2)CC1 | 56.37 | –
26 | CC1(C)CN(C(CNS(N)(=O)=O)c2ccc(Cl)cc2)CCO1 (stereo not given) | -5.286 | –
27 | CN1CC(=O)N(c2ccccc2)CC12CCN(C(=O)c1cnccn1)C2.O=C(O)C(F)(F)F (stereo not given) | 4.293 | –
28 | CCc1nc2c(NCC3COc4ccccc4C3)ncnc2o1 (stereo not given) | 35.57 | –
29 | NCCc1nc(N(Cc2cncs2)C2CC2)c2ccccc2n1 | -1.942 | –
30 | FC1(F)CCN(Cc2cccnc2)CC12CCN(c1ccccc1)C2.O=C(O)C(F)(F)F.O=C(O)C(F)(F)F.O=C(O)C(F)(F)F (stereo not given) | 99.13 | –
31 | O=c1[nH]ncc(NCCOc2cccc(Br)c2)c1Cl | 33.92 | –
32 | CCn1nccc1CN(C)C(=O)Cn1nc(C)cc1C | 19.68 | –
33 | COc1ncccc1C(=O)N1CCC(c2nc3c(C)cccc3[nH]2)CC1 | -25.37 | –
34 | Cc1ccc(C)c(CSc2nnc([C@@H](N)C(C)C)o2)c1.Cl | -10.46 | –
35 | Cc1noc(C)c1CN(C)Cn1c(=O)n(C)c2ccccc21 | 5.674 | –
36 | Cc1nc(CN2CCc3ncnc(-c4ccncc4)c3CC2)cs1.O=C(O)C(F)(F)F.O=C(O)C(F)(F)F | 3.502 | –
37 | FC1(F)CCN(Cc2ccncc2)CC12CCN(c1cccnc1)C2.O=C(O)C(F)(F)F.O=C(O)C(F)(F)F.O=C(O)C(F)(F)F (stereo not given) | 38.61 | –
38 | Cc1nc(N(C)C)nc(-c2cccc(-c3ccn(CCCF)n3)c2)c1C | -3.93 | –
39 | O=C(CO)N1CCC(c2ccnc(Nc3cc(C(F)(F)F)ccn3)n2)C1 (stereo not given) | 30.85 | –
40 | CSc1cccc(NC(=O)CCC(=O)Nc2nccs2)c1 | 36.02 | –

Row | SMILES | Percent Effect (30.3 µM, […]) [%] | Percent Effect (30 µM, 30.03 µM) [%]
41 | O=C(CCN1CCCC(CO)(CC2CC2)C1)NCc1cccc(Cl)c1 (stereo not given) | 10.86 | –
42 | CCO[C@H]1CO[C@@]2(CCCN(Cc3nc(C)cs3)C2)C1.O=C(O)C(F)(F)F | – | 20.53
43 | Cc1cc(CC(C)Nc2ncnc3cccc(F)c23)[nH]n1 (stereo not given) | 6.483 | –
44 | CNc1nc(C(=O)N2C[C@H]3CC[C@@H]2CN(S(C)(=O)=O)C3)cs1 | 50.94 | –
45 | Cc1nn(C)cc1-c1cc(C(F)(F)F)nc(NC2CCN(C)CC2)n1 | 7.809 | –
46 | COc1ccccc1N1CC(NC(=O)Cn2cc(C)nn2)CC1=O (stereo not given) | 4.572 | –
47 | CNC(=O)C1CN(Cc2ccc(C#N)cc2F)c2ccccc2O1 (stereo not given) | 34.5 | –
48 | COc1ccc(C)cc1NC(=O)Nc1cnc(N2CCCC2)nc1 | -0.2164 | –
49 | Cc1ccccc1OCC1CCCN(C(=O)CN(C)C2CCNCC2)C1 (stereo not given) | 83.48 | –
50 | CCC(Nc1nc(C)nc2onc(C)c12)c1nc(C)c(C)s1 (stereo not given) | 15.33 | –
51 | Cc1noc(CN(C)C(=O)c2n[nH]c(N)c2-c2ccccc2)n1 | -0.6486 | –
52 | CN(CCn1cncc1-c1cnc(N2CCOCC2)nc1)C1CCCC1 | 22.37 | –
53 | CO[C@H]1CN(C(=O)c2ccc(-c3ccccc3)[nH]2)CC[C@H]1N | 45.29 | –
54 | COc1ncccc1C(=O)N1CCC2(CC1)CC(OC)CO2.O=C(O)C(F)(F)F (stereo not given) | 56.73 | –
55 | COCCN1CCCCC12CC(=O)N(c1cccc(C#N)c1)C2.O=C(O)C(F)(F)F (stereo not given) | 50.28 | –
56 | COc1cccc(CCC(=O)N2CCC[C@@H](N)[C@@H]2c2ccccc2F)c1.Cl | 36.93 | –
57 | Cc1noc([C@@]23CCO[C@@H]2CCN(C(=O)C2CCOCC2)C3)n1 | – | -29.55
58 | CCC(C)Oc1ccc(CNCCNS(C)(=O)=O)cc1Cl (stereo not given) | 32.76 | –
59 | Cc1cc(C)n(CC2CCCN2CC(=O)N(C)Cc2ccco2)n1 (stereo not given) | 34.8 | –
60 | Cc1c(-c2c(-c3ccccc3)ncn2[C@H](CO)C(=O)O)cnn1C | 25.35 | –
